Consider 100 compounds from PubChem BioAssay AID1626 (SRMLSC, 2009).

The whole screen tested about 220,000 compounds, of which about 2,000 (0.91%) were called active. About 2% were inconclusive and are not listed. No stated cut-off is given here; in the data, inconclusive means inhibition above about 80% without an active follow-up result; inactive means below that; test concentration not stated here. Only a sample is shown. Measured potencies and affinities stand elsewhere.

This assay can be described thus: M. tuberculosis H37Rv growth inhibitors, H37Rv strain (AID 1626).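 Further: bacteria incubated seven days before Alamar blue readout; 0% = bacteria only wells and 100% = bacteria with antibiotic wells.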 To be noted: active compounds read high, concentration not given here.
`C=CCn1c(-c2ccccc2)nc2nc3ccccc3nc21`: the inhibition (in general, the drop in the measured response relative to a control, in per cent) was 5.61% (inactive).

With `CNC(=O)CSc1nnc(-c2ccncc2)n1Cc1ccccc1`, the inhibition was -4.15% (inactive).

Take `CCOC(=O)CSC1=N/C(=C\c2cc(OC)c(OC)c(OC)c2)C(=O)N1C`: the inhibition is 0.23% (inactive).

Consider `CCC1Oc2ccc(C)cc2N(Cc2cccc(C)c2)C1=O` (stereo not given), for which the inhibition was 17.5% (inactive).

`CN(Cc1ncc[nH]1)C(=O)c1cc(COc2c(F)cccc2F)on1`: the inhibition is 0.91% (inactive).

For the compound `O=C(/C=C/c1cccs1)N1CCCCC1`, the inhibition was 12.9% (inactive).

Consider `CC1CN(C(=O)/C=C/c2ccc([N+](=O)[O-])s2)CC(C)O1` (stereo not given), for which the inhibition is 6.46% (inactive).

Take `Cc1ccc(/C=C/C(=O)N2CC(C)CC(C)C2)o1` (stereo not given): the inhibition is 15.8% (inactive).

As for `O=C(/C=C/c1ccccc1[N+](=O)[O-])N1CCCCC1`, the inhibition is 3.44% (inactive).

As to `CCc1nc2ccccc2n1Cc1ccc(F)cc1`, the inhibition was 3.76% (inactive).

Regarding `CCOC(=O)N1CCC(NC(=O)Cn2cc3c(n2)CCCC3)CC1`, the inhibition was -5.16% (inactive).

For `Cc1ccccc1C(C(=O)NC1CCCCC1)N(C(=O)CNC(=O)c1ccco1)c1cccnc1` (stereo not given), the inhibition was 2.42% (inactive).

Consider `NC1=NCC(O)=C1c1nc2ccccc2[nH]1`, for which the inhibition was 4.96% (inactive).

As for `COc1ccc(C(=O)/C=C/c2cn(CC(O)CN3CCN(C)CC3)c3ccccc23)cc1OC` (stereo not given), the inhibition is -1.8% (inactive).

Take `Cc1ccc(C(=O)/C=C/c2cn(CC(O)CN3CCOCC3)c3ccccc23)cc1` (stereo not given): the inhibition is 78.3% (inactive).

Regarding `O=Cc1cn(CC(O)CN2CCCCC2)c2ccccc12` (stereo not given), the inhibition was -4.08% (inactive).

On to `O=C(/C=C/c1cn(CC(O)CN2CCOCC2)c2ccccc12)c1cccs1` (stereo not given), for which the inhibition was 4.21% (inactive).

In the case of `COc1ccc(C(=O)/C=C/c2cn(CC(O)CN3CCOCC3)c3ccccc23)cc1` (stereo not given), the inhibition was 15.2% (inactive).

Regarding `CCCCN(C)CC(O)Cn1cc(/C=C/C(=O)c2cccs2)c2ccccc21` (stereo not given), the inhibition is 32.9% (inactive).

In the case of `C=CCNC(=O)c1ccc(-c2ccc([N+](=O)[O-])cc2)o1`, the inhibition is 2.72% (inactive).

Turning to `COc1cccc(/C=C2\SC(=S)N(NC(=O)c3ccncc3)C2=O)c1`, the inhibition is -9.97% (inactive).

With `O=C(NCc1csc(-c2cccs2)n1)Nc1ccc(F)cc1F`, the inhibition was -1.75% (inactive).

Turning to `Cc1cc(C)n(CC(O)Cn2c3ccc(Cl)cc3c3cc(Cl)ccc32)c(=O)n1` (stereo not given), the inhibition was 3.67% (inactive).

Regarding `OCCNCC(O)Cn1c2ccccc2c2ccccc21` (stereo not given), the inhibition was 3.13% (inactive).

For the compound `OCCn1c(-c2ccccc2)csc1=Nc1ccccc1`, the inhibition is 3.23% (inactive).

Consider `CCOc1ccc(N=c2scc(-c3ccc(OC)cc3)n2CCO)cc1`, for which the inhibition was 27.6% (inactive).

With `Cc1cc(C)cc(C(=O)NCCCc2ccccc2)c1`, the inhibition was -1.21% (inactive).

Regarding `CCN(CC)C(=O)C1CCCN(Cc2sccc2C)C1` (stereo not given), the inhibition is -5.07% (inactive).

Take `Cc1nc(N)nc(COc2ccccc2)n1`: the inhibition is -5.7% (inactive).

In the case of `CCc1nc(N2CCC(C)CC2)c2oc3ccccc3c2n1`, the inhibition is 21.7% (inactive).

For the compound `CCc1nc(N2CCCCC2)c2oc3ccccc3c2n1`, the inhibition was 22.4% (inactive).

On to `O=C(NCCCn1ccnc1)C(=O)NCC(c1cccnc1)N1CCN(c2ccccc2)CC1` (stereo not given), for which the inhibition was 0.94% (inactive).

Take `COC(=O)/C(=N/Nc1ccccc1)N1CCCc2ccccc21`: the inhibition is 38.7% (inactive).

For `ClC(=C\c1ccccc1)/C=N/N1CCN(c2ccccn2)CC1`, the inhibition was -1.5% (inactive).

As for `CC(=O)Nc1ccc(NC(=O)CSc2ccc([N+](=O)[O-])cn2)cc1`, the inhibition is -4.39% (inactive).

On to `O=C(CSc1ccccn1)Nc1ccc2c(c1)OCCO2`, for which the inhibition was -16.3% (inactive).

Turning to `O=C(Nc1nnc(SCc2ccc(F)cc2)s1)c1cccnc1Cl`, the inhibition was 7.86% (inactive).

For `CC(=O)Nc1nnc(SCc2ccc(F)cc2)s1`, the inhibition is 1.23% (inactive).

`O=C(Nc1nnc(C2CC2)s1)c1ccncc1`: the inhibition was -4.03% (inactive).

Turning to `CCSc1nnc(NC(=O)c2cnccn2)s1`, the inhibition was 2.03% (inactive).

On to `Cc1cnc(C(=O)Nc2nnc(C)s2)cn1`, for which the inhibition is -5.75% (inactive).

Turning to `O=C(Nc1nnc(SCc2c(Cl)cccc2Cl)s1)c1ccc2ncsc2c1`, the inhibition was 29.9% (inactive).

`CCSc1nnc(NC(=O)c2cccnc2Cl)s1`: the inhibition was -8.72% (inactive).

On to `CSc1ncccc1C(=O)Nc1nnc(C2CC2)s1`, for which the inhibition is 0.73% (inactive).

On to `COc1ccc(N2CCN(C(=O)C(C)(C)Oc3ccc(Cl)cc3)CC2)cc1`, for which the inhibition is 10.8% (inactive).

In the case of `CCCCn1c(/C=C/c2ccco2)nc2ccccc21`, the inhibition is -4.08% (inactive).

`CN(CCC(=O)Nc1ccc2c(c1)OCO2)Cc1ccccc1`: the inhibition is -7.11% (inactive).

Take `Cc1cccc(S(=O)(=O)NNC(=O)Cc2cccn2C)c1`: the inhibition was 3.18% (inactive).

Regarding `COc1ccccc1NC(=O)COc1ccc(Br)cc1CNCCCN1CCOCC1`, the inhibition is -1.49% (inactive).

Turning to `Oc1ccccc1/C=N/[n+]1ccccc1`, the inhibition was -3.35% (inactive).

Take `CCc1cc(=O)oc2cc(OCC(=O)O)c(Cl)cc12`: the inhibition is -5.56% (inactive).

`O=C(Nc1nnc(SCc2ccc(F)cc2)s1)c1ccco1`: the inhibition is -8.91% (inactive).

`CCC(=O)Nc1nnc(SCc2ccc(F)cc2)s1`: the inhibition is 7.4% (inactive).

Take `CCCCNC(=O)Nc1ccccc1C(=O)Nc1ccc(OC)cc1`: the inhibition was -1.66% (inactive).

Turning to `CCc1cccc(NC(=O)C(NC(=O)C2CCCCC2)C(C)C)c1` (stereo not given), the inhibition was -6.21% (inactive).

As for `COc1ccc(C)cc1S(=O)(=O)N1c2ccccc2CC1C` (stereo not given), the inhibition was 2.45% (inactive).

With `CCOC(=O)c1cnc(-n2nc(C)cc2C)nc1N1CCOCC1`, the inhibition was -9.47% (inactive).

For the compound `CCOC(=O)c1cnc(-n2nc(C)cc2C)nc1Oc1ccc(C(=O)OC)cc1`, the inhibition is 8.41% (inactive).

On to `CCOC(=O)c1cnc(-n2nc(C)cc2C)nc1Nc1cccc(C(=O)O)c1`, for which the inhibition is 7.26% (inactive).

On to `CCOC(=O)c1cnc(-n2nc(C)cc2C)nc1Oc1ccc(C#N)cc1`, for which the inhibition was -2.96% (inactive).

For the compound `CCOC(=O)c1cnc(-n2nc(C)cc2C)nc1N(C)C`, the inhibition is 4.9% (inactive).

As for `CCOC(=O)c1cnc(-n2nc(C)cc2C)nc1Nc1ccc(O)cc1`, the inhibition is 0.145% (inactive).

As for `CCOC(=O)c1cnc(-n2nc(C)cc2C)nc1NC`, the inhibition is 19.4% (inactive).

For the compound `CCOC(=O)c1cnc(-n2nc(C)cc2C)nc1NNc1nc(C)cc(C)n1`, the inhibition is 71.3% (inactive).

In the case of `O=C(O)c1cccnc1Br`, the inhibition is 1.4% (inactive).

`Cc1ccc(/C=N/OC(=O)c2nn(C)cc2Cl)cc1`: the inhibition is 11.9% (inactive).

On to `CCC1CSC(Nc2ccc(C(=O)/C=C/c3ccc(OC)c(OC)c3)cc2)=N1` (stereo not given), for which the inhibition was 44.8% (inactive).

With `CCCc1cc(=O)[nH]c(SCc2ccc(F)cc2)n1`, the inhibition was -1.85% (inactive).

In the case of `COc1cccc(NC(=O)N2CCCc3ccccc32)c1`, the inhibition is 15% (inactive).

Turning to `COc1cccc2sc(N(CCCN(C)C)C(=O)c3sc4ccccc4c3Cl)nc12`, the inhibition is 1.6% (inactive).

Consider `COc1cccc2sc(N(CCCN(C)C)C(=O)COc3ccc(Cl)cc3)nc12`, for which the inhibition is -2.48% (inactive).

In the case of `Cc1cccc(C(=O)Nc2ccccc2C(=O)OCC(=O)Nc2ccc(C#N)cc2)c1`, the inhibition was 45% (inactive).

On to `CCNC(=O)COC(=O)CNC(=O)c1cc(Cl)cc([N+](=O)[O-])c1`, for which the inhibition was -10% (inactive).

For the compound `CN(C)C(=O)Oc1ccc(Cl)c2cccnc12`, the inhibition was -4.68% (inactive).

As to `O=C(Oc1ccc(Cl)c2cccnc12)N1CCCCC1`, the inhibition was 4.79% (inactive).

Consider `CCCC(=O)Nc1ccc(NC(=O)c2ccccc2Cl)nc1`, for which the inhibition was 7.45% (inactive).

In the case of `O=C(N/N=C/C=C\c1ccc([N+](=O)[O-])cc1)c1cccnc1`, the inhibition was -15.7% (inactive).

Consider `CS(=O)(=O)Oc1ccc2c(c1)O/C(=C\c1cccnc1)C2=O`, for which the inhibition is -6.08% (inactive).

Consider `O=C1/C(=C/c2cccnc2)Oc2cc(OS(=O)(=O)c3ccc(Cl)cc3)ccc21`, for which the inhibition is 13.6% (inactive).

Take `Cc1ccc(S(=O)(=O)Oc2ccc3c(c2)O/C(=C\c2cccnc2)C3=O)cc1`: the inhibition was -0.74% (inactive).

As to `O=C1/C(=C/c2ccncc2)Oc2cc(OS(=O)(=O)c3ccccc3)ccc21`, the inhibition was 21.6% (inactive).

Take `Cc1ccc2[nH]cc(C(=O)CN3CCOCC3)c2c1`: the inhibition is -4.26% (inactive).

On to `COc1ccc(C2C3=C(CCCC3=O)Nc3n[nH]c(C)c32)cc1OC` (stereo not given), for which the inhibition was -5.11% (inactive).

`CCOC(=O)CSc1nnc(CNc2cccc(Cl)c2)n1-c1ccccc1`: the inhibition is 5.48% (inactive).

Regarding `N#Cc1nc(-c2ccc(OCc3ccc(Cl)cc3)cc2)oc1NCCCn1ccnc1`, the inhibition was -1.04% (inactive).

Turning to `N#Cc1nc(-c2ccc(OCc3ccccc3)cc2)oc1NCCCn1ccnc1`, the inhibition is 4.85% (inactive).

`Cc1cccc(C)c1Nc1nnc(SCc2cn3cccc(C)c3n2)s1`: the inhibition is -7.42% (inactive).

As for `COc1ccc(-c2cc(=Nc3ccccc3)c3cc(C)ccc3o2)cc1`, the inhibition was 17.7% (inactive).

`COc1ccc(-c2cc(=Nc3ccc(C)cc3)c3ccccc3o2)cc1`: the inhibition is 12.8% (inactive).

As for `O=C(CNC(=O)c1ccco1)Nc1ccc(S(=O)(=O)N2CCCC2)cc1`, the inhibition is -5.82% (inactive).

For the compound `Cc1ccc2nc(N(CCCN(C)C)C(=O)CCc3ccccc3)sc2c1`, the inhibition is 9.45% (inactive).

Regarding `CN(C)CCCN(C(=O)CCc1ccccc1)c1nc2ccc(F)cc2s1`, the inhibition was 7.03% (inactive).

Take `O=C1NC(c2ccccc2)=NC1(NS(=O)(=O)c1ccc(Cl)cc1)C(F)(F)F` (stereo not given): the inhibition was 7.08% (inactive).

Consider `O=C(c1coc2ccc(O)c(CN3CCOCC3)c12)C1CC1`, for which the inhibition was 4.13% (inactive).

Take `O=C(c1ccc(Cl)cc1)c1coc2ccc(O)cc12`: the inhibition was -6.06% (inactive).

With `COc1ccc(OC)c(C(=O)c2coc3ccc(O)cc23)c1`, the inhibition was -1.33% (inactive).

Turning to `O=C(c1cccs1)c1coc2ccc(O)cc12`, the inhibition is 51% (inactive).

Turning to `CN1CC(=O)N(CC(=O)Nc2ccc(F)cc2)c2ccccc2C1=O`, the inhibition was -5.02% (inactive).

For the compound `COc1ccc(C(=O)Nn2c(CCC(=O)O)ccc2-c2ccc(C)cc2)cc1OC`, the inhibition was -3.08% (inactive).

Turning to `Cc1cccc(N2CCN(C(=O)N3CCOCC3)CC2)c1C`, the inhibition is -3.5% (inactive).
